Laboratory results reported in the supplement of paper PMC7411054.
Counter-ions that a name gives are not always drawn.

What was measured:
Settings in all cases: treatment time: 24 h
A549-ACTB-RAB5A [1] = assay: lowest phenotypically active concentration; higher = less potent
Method in brief: (§1)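 Two criteria together defined phenotypic activity: deviation and reproducibility. Deviation meant ≥3 of 4 wells beyond the 95th percentile of Euclidean distances in solvent control wells, and reproducibility meant a median replicate Pearson correlation above the 95th percentile of non-replicates. Wells had been treated for 24 h at 0.3, 1, 3 or 9 µM in fifteen gene-edited A549, HepG2 and WPMY1 reporter lines before live imaging.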

A549-CANX-COX4 [2] = assay: as above
Method in brief: as §1

A549-GM130-SQSTM1 [3] = assay: as above
Method in brief: as §1

A549-TP53BP1-CLTA [4] = assay: as above
Method in brief: as §1

A549-TUBA1B-RELA [5] = assay: as above
Method in brief: as §1

A549-ACTB-RAB5A [6] = assay: phenotypically active (imaging signature differs from DMSO and reproducible) at any of 0.3-9 uM (binary (1 = active, 0 = inactive)); higher = active
Method in brief: as §1

A549-CANX-COX4 [7] = assay: as above
Method in brief: as §1

A549-GM130-SQSTM1 [8] = assay: as above
Method in brief: as §1

A549-TP53BP1-CLTA [9] = assay: as above
Method in brief: as §1

A549-TUBA1B-RELA [10] = assay: as above
Method in brief: as §1

HepG2-ACTB-RAB5A = assay: as above
Method in brief: as §1

HepG2-CANX-COX4 = assay: as above
Method in brief: as §1

HepG2-GM130-SQSTM1 = assay: as above
Method in brief: as §1

HepG2-TP53BP1-CLTA = assay: as above
Method in brief: as §1

HepG2-TUBA1B-RELA = assay: as above
Method in brief: as §1

WPMY1-ACTB-RAB5A = assay: as above
Method in brief: as §1

WPMY1-CANX-COX4 = assay: as above
Method in brief: as §1

WPMY1-GM130-SQSTM1 = assay: as above
Method in brief: as §1

WPMY1-TP53BP1-CLTA = assay: as above
Method in brief: as §1

WPMY1-TUBA1B-RELA = assay: as above
Method in brief: as §1

SMILES	lowest phenotypically active concentration (A549-ACTB-RAB5A [1]) [µM]	lowest phenotypically active concentration (A549-CANX-COX4 [2]) [µM]	lowest phenotypically active concentration (A549-GM130-SQSTM1 [3]) [µM]	lowest phenotypically active concentration (A549-TP53BP1-CLTA [4]) [µM]	lowest phenotypically active concentration (A549-TUBA1B-RELA [5]) [µM]	phenotypically active (A549-ACTB-RAB5A [6])	phenotypically active (A549-CANX-COX4 [7])	phenotypically active (A549-GM130-SQSTM1 [8])	phenotypically active (A549-TP53BP1-CLTA [9])	phenotypically active (A549-TUBA1B-RELA [10])	phenotypically active (HepG2-ACTB-RAB5A)	phenotypically active (HepG2-CANX-COX4)	phenotypically active (HepG2-GM130-SQSTM1)	phenotypically active (HepG2-TP53BP1-CLTA)	phenotypically active (HepG2-TUBA1B-RELA)	phenotypically active (WPMY1-ACTB-RAB5A)	phenotypically active (WPMY1-CANX-COX4)	phenotypically active (WPMY1-GM130-SQSTM1)	phenotypically active (WPMY1-TP53BP1-CLTA)	phenotypically active (WPMY1-TUBA1B-RELA)
CN1CC[C@H](c2c(O)cc(O)c3c(=O)cc(-c4ccccc4Cl)oc23)[C@H](O)C1 [Flavopiridol hydrochloride]	≤ 0.3	≤ 0.3	≤ 0.3	≤ 0.3	≤ 0.3	1 (active)	1 (active)	1 (active)	1 (active)	1 (active)	1 (active)	1 (active)	1 (active)	1 (active)	1 (active)	1 (active)	1 (active)	1 (active)	1 (active)	1 (active)
CC(=O)c1c(C)c2cnc(Nc3ccc(N4CCNCC4)cn3)nc2n(C2CCCC2)c1=O	≤ 0.3	≤ 0.3	≤ 0.3	≤ 0.3	≤ 0.3	1 (active)	1 (active)	1 (active)	1 (active)	1 (active)	1 (active)	1 (active)	1 (active)	1 (active)	1 (active)	1 (active)	1 (active)	1 (active)	1 (active)	1 (active)
CCNC(=O)c1noc(-c2cc(C(C)C)c(O)cc2O)c1-c1ccc(CN2CCOCC2)cc1	≤ 0.3	≤ 0.3	≤ 0.3	≤ 0.3	≤ 0.3	1 (active)	1 (active)	1 (active)	1 (active)	1 (active)	1 (active)	1 (active)	1 (active)	1 (active)	1 (active)	1 (active)	1 (active)	1 (active)	1 (active)	1 (active)
COc1cc(C(=O)NC2CCN(C)CC2)c(F)cc1Nc1ncc2c(n1)N(C1CCCC1)CC(F)(F)C(=O)N2C [TAK 960 hydrochloride]	≤ 0.3	≤ 0.3	≤ 0.3	≤ 0.3	≤ 0.3	1 (active)	1 (active)	1 (active)	1 (active)	1 (active)	1 (active)	1 (active)	1 (active)	1 (active)	1 (active)	1 (active)	1 (active)	1 (active)	1 (active)	1 (active)
CC(C)NCCCn1c(Sc2cc3c(cc2I)OCO3)nc2c(N)ncnc21	≤ 0.3	≤ 0.3	≤ 0.3	≤ 0.3	≤ 0.3	1 (active)	1 (active)	1 (active)	1 (active)	1 (active)	1 (active)	1 (active)	1 (active)	1 (active)	1 (active)	1 (active)	1 (active)	1 (active)	1 (active)	1 (active)
CCC1(O)CC2CN(CCc3c([nH]c4ccccc34)C(C(=O)OC)(c3cc4c(cc3OC)N(C)C3C(O)(C(=O)OC)C(OC(C)=O)C5(CC)C=CCN6CCC43C65)C2)C1 (stereo not given) [Vinblastine sulfate]	≤ 0.3	≤ 0.3	≤ 0.3	≤ 0.3	≤ 0.3	1 (active)	1 (active)	1 (active)	1 (active)	1 (active)	1 (active)	1 (active)	1 (active)	1 (active)	1 (active)	1 (active)	1 (active)	1 (active)	1 (active)	1 (active)
O=C1Nc2ccc(F)cc2C1=C1Nc2ccccc2C1=NO [5'-Fluoroindirubinoxime]	1	1	1	1	1	1 (active)	1 (active)	1 (active)	1 (active)	1 (active)	1 (active)	1 (active)	1 (active)	1 (active)	1 (active)	1 (active)	1 (active)	1 (active)	1 (active)	1 (active)
CS(=O)(=O)c1cccc(CNc2nc(Nc3ccc4c(c3)CCC(=O)N4)ncc2C(F)(F)F)c1	3	3	3	3	3	1 (active)	1 (active)	1 (active)	1 (active)	1 (active)	1 (active)	1 (active)	1 (active)	1 (active)	1 (active)	1 (active)	1 (active)	1 (active)	1 (active)	1 (active)
CC(=O)O[C@H]1C(=O)[C@@]2(C)[C@H]([C@H](OC(=O)c3ccccc3)[C@]3(O)C[C@H](OC(=O)[C@H](O)[C@@H](NC(=O)c4ccccc4)c4ccccc4)C(C)=C1C3(C)C)[C@]1(OC(C)=O)CO[C@@H]1C[C@@H]2O [paclitaxel]	≤ 0.3	≤ 0.3	≤ 0.3	≤ 0.3	≤ 0.3	1 (active)	1 (active)	1 (active)	1 (active)	1 (active)	1 (active)	1 (active)	1 (active)	1 (active)	1 (active)	1 (active)	1 (active)	1 (active)	1 (active)	1 (active)
O=C1Cc2c([nH]c3ccc(Br)cc23)-c2ccccc2N1 [Kenpaullone]	3	3	3	3	3	1 (active)	1 (active)	1 (active)	1 (active)	1 (active)	1 (active)	1 (active)	1 (active)	1 (active)	1 (active)	1 (active)	1 (active)	1 (active)	1 (active)	1 (active)
Oc1ccc(-c2nc(-c3ccc(F)cc3)c(-c3ccncc3)[nH]2)cc1	3	3	9	1	3	1 (active)	1 (active)	1 (active)	1 (active)	1 (active)	1 (active)	1 (active)	1 (active)	1 (active)	1 (active)	1 (active)	1 (active)	1 (active)	1 (active)	1 (active)
